D1 allo mod = D1 CRE-luciferase signal change, two-sided – cell-based, HEK293 D1, dopamine EC30, D1 allosteric modulator project, primary screen; D(1A) dopamine receptor (Homo sapiens), P21728; dopamine EC30 potentiation; actives deviate in either direction; B-score at 10 µM; actives 5.9% (n = 58,000); AID 641, 2007;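 active = luminescence count or its row- and column-corrected plate score outside the 99.7% band of the plate's sample wells, on either side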
hDAT+cocaine = changed hDAT dopamine uptake under cocaine IC80, either direction, primary screen, cocaine antagonist project, cell-based, LLC-PK1 hDAT, [14C]-dopamine uptake, MLSMR. actives 1.3% (n = 110,000). LLC-PK1 hDAT cells, [14C]-dopamine uptake with cocaine IC80; actives deviate in either direction. B-score at 10 µM. Sodium-dependent dopamine transporter (Homo sapiens), Q01959. AID 449768, 2010;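 active = Z score or B-score, a plate-position-corrected score, falls beyond the plate's 99.7% confidence bounds, in either direction; inactive = both scores lie inside the 99.7% bounds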;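 note: scored against the spread of the other compound wells on the same plate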
FXIIa mix inh = human factor XIIa inhibitors, primary screen, biochemical, pooled compound mixtures, fluorogenic substrate. purified FXIIa. Coagulation factor XII (Homo sapiens), P00748. AID 684, 2007. inhibition, % at 5 µM. actives 0.2% (n = 62,000);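 note: 0% = enzyme without compound and 100% = no enzyme blank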
M1 agonist = M1 muscarinic receptor agonists, primary screen, CHO-M1 cells, Fluo-4 calcium, agonist mode. Muscarinic acetylcholine receptor M1. Fluo-4 calcium fluorescence; active compounds read high. B-score at 10 µM. actives 3% (n = 64,000);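 active = fluorescence rise, raw or as B-score row- and column-corrected plate score, outside the 99.7% band of its plate's samples, either direction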
M1 antagonist = antagonists of rat M1 muscarinic receptor; Muscarinic acetylcholine receptor M1 (Rattus norvegicus), P08482; CHO-M1 cells, Fluo-4 calcium, ACh EC80 antagonist mode; active compounds read low; B-score at 10 µM; actives 3.4% (n = 64,000); AID 628, 2007;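 active = calcium fluorescence response, raw or row-and-column corrected B-score, differing from the plate sample mean either way at a set confidence level, mostly lower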
FXIa inh mix = FXIa protease inhibitors in compound pools, primary screen, biochemical, 10-compound mixtures; inhibition, % at 5 µM; actives 0.19% (n = 62,000); Coagulation factor XI (Homo sapiens), P03951; purified FXIa, fluorogenic substrate, pooled mixtures;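 note: each value is inhibition by a whole ten-compound pool holding the compound; 0% = enzyme with no mixture and 100% = wells lacking enzyme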
Target sequence (P03951 19-387 limits assumed): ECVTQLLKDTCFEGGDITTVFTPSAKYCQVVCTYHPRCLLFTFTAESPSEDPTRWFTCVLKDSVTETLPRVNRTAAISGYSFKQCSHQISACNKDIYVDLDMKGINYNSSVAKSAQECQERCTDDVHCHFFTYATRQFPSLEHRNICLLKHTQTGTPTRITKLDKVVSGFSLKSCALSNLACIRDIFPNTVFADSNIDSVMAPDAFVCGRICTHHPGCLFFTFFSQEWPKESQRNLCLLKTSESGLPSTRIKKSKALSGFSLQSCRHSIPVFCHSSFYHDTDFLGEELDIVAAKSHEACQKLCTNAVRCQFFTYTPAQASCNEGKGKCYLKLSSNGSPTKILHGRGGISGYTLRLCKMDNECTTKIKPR
Target sequence (P03951 388-625 limits assumed): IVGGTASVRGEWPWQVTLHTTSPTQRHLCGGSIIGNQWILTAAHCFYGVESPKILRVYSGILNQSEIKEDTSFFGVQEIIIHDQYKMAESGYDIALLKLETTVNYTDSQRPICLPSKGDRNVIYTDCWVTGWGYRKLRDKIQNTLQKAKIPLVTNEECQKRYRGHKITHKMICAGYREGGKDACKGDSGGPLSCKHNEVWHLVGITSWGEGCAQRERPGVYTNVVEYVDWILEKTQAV
The depositor's hits bear a star; · = not tested or not shown. A selection: hits, their analogues and other compounds. The true share with any hit is near 7.4%. Cut-off read from the data, not from the text of the source, unless noted: active = inhibition above about 20% (passing the limit was not always enough); inactive = the rest.

SMILES | D1 allo mod | hDAT+cocaine | FXIIa mix inh | M1 agonist | M1 antagonist | FXIa inh mix
Cn1cccc1/C=N/n1cnnc1 | · | 2.8* | · | -0.65 | -0.13 | ·
CCCCC(=O)Nc1ccc(NC(=O)C(C)C)cn1 | · | 0.92 | 10 | -0.66 | 0.38 | -2
Cc1ccc(S(=O)(=O)/N=C(/Nc2c(C)n(C)n(-c3ccccc3)c2=O)c2ccc(Cl)cc2)cc1 | · | 5.6* | · | · | · | ·
CCn1nnnc1SCC(=O)NCc1ccco1 | -0.1 | -8.8* | -12 | 0.051 | -0.055 | 5
CC(C)(C)CN1C(N)=NC[C@@H]1Cc1ccccc1 | · | -2.7* | · | · | · | ·
c1ccc(-c2ccc(-c3nc(-c4ccccn4)no3)cc2)cc1 | -9.6* | 0.3 | -7 | 0.89 | 1.1 | 0
Cc1cccn2c(=O)c3cc(C#N)c(=NC(=O)c4ccncc4)n(Cc4ccco4)c3nc12 | 0.19 | · | 5 | 6.6* | 0.011 | 0
CCOC(=O)c1c(NC(NC(C)=O)C(Cl)(Cl)Cl)sc(C(C)=O)c1C (stereo not given) | · | 0.11 | · | · | · | ·
c1nc(NCCN2CCOCC2)c2sc3nc(N4CCOCC4)c4c(c3c2n1)CCC4 | 6.8* | · | 8 | 1.7 | -1.5 | 5
CC(NS(=O)(=O)c1ccccc1)C(c1cccs1)N1CCN(c2ccccc2)CC1 (stereo not given) | -0.11 | 4.8* | 3 | 0.81 | 1.2 | 6
CCOC(=O)N1CCN(Cc2nc(N)nc(Nc3ccccc3C)n2)CC1 | · | 0.73 | · | · | · | ·
COc1cccc(C(=O)Nc2nnc(-c3cccs3)s2)c1 | · | -0.49 | · | · | · | ·
COc1cc2c(cc1NC(=O)CC1SC(N3CCCC3)=NC1=O)oc1ccccc12 (stereo not given) | 0.62 | -8.3* | 17 | -0.15 | -0.97 | 0
Cc1cc(C)c(C#N)c(SCc2nc3ccccc3[nH]2)n1 | · | -0.37 | · | · | · | ·
COCCn1c(N)c(NCc2ccccc2)c(=O)n(CC(=O)Nc2cc(C)ccc2C)c1=O | 0.68 | 2* | 9 | -1.7 | 0.57 | 5
O=C(N1CCOCC1)N1CCN(Cc2ccccc2)CC1 | -1.1 | -0.83 | 1 | 0.41 | -0.74 | 0
COC(=O)c1ccc(CSc2nnc(Nc3ccccc3OC)s2)o1 | -0.28 | 3.5* | 7 | -0.00041 | 0.67 | 3
Cc1[nH]n2c(=O)c3c(nc2c1-c1ccc(Cl)cc1)CCC3 | · | -2.7* | -11 | 1.2 | -1.3 | 8
CCOc1cc(C(=O)Nc2ccc(N3CCN(S(C)(=O)=O)CC3)cc2)cc(OCC)c1OCC | 0.73 | -0.12 | 10 | 0.01 | 0.055 | 10
COc1ccc(C(=O)C(CN2CCOCC2)c2ccccc2)cc1 (stereo not given) | · | -0.54 | · | · | · | ·
Cc1cc2nc(-c3ccc(SCC(=O)N4CCOCC4)nc3)[nH]c2cc1C | -2.6 | -0.31 | 4 | 12* | -0.58 | -14
Cc1ccc(S(=O)(=O)c2cc3c(=O)n4ccccc4nc3n(CC3CCCO3)c2=N)cc1C (stereo not given) | 10* | · | -1 | 0.46 | -0.055 | -9
Cc1cc(=O)n2nc(-c3ccccc3)sc2c1C#N | 1.1 | 2.5* | 4 | 1 | -0.0091 | 5
O=C(Nc1nc(-c2ccccn2)cs1)C1CC1 | -0.49 | -0.09 | -14 | -0.039 | 0.23 | 12
COc1ccc(/C=N/n2c(N)c(S(=O)(=O)c3cccs3)c3nc4ccccc4nc32)cc1OC | · | 0.86 | · | · | · | ·
CCC(=O)c1ccc(OCC(O)Cn2cnc3ccccc32)cc1 (stereo not given) | · | -0.64 | 3 | -1.6 | -0.013 | 5
CCN(CC(=O)Nc1ccc2c(c1)OCCO2)C(=O)CC1CCCC1 | · | 0.34 | · | · | · | ·
CCN1CCn2c3c(c4cc(Cl)ccc42)CCCC31 (stereo not given) | -0.34 | -0.68 | 9 | 0.034 | 1.8* | 1
CCc1nc(NCCCN2CCOCC2)c2oc3ccccc3c2n1 | -0.01 | 1.2 | 1 | 0.1 | 0.46 | -6
COC(=O)[C@@]1(Cc2ccc(OC)cc2)[C@H]2c3cc(C(=O)N(C)C)[nH]c3C[C@H]2CN1C(=O)c1ccccc1 | · | 0.18 | · | · | · | ·

Screening data from PubChem BioAssay.
